# Reference: PubChem BioAssay (NCATS)
# Several values for one entry are separate records, joined by “and”; a condition that tells them apart may be missing. Equal values may be shown once. A number with no mark means an inactive call. Records with an inconclusive call do not appear. Activity calls are given as the source filed them. Unless noted, calls come from the whole dose curve; as a rule, active = well fitted inhibition curve with a large enough effect; inconclusive = small, poorly fitted or top-dose-only effect; inactive = flat fitted curve, though single readings scatter.
# Columns and labels:
# [1] = Drug repurposing screens with cells derived from glioblastoma tumor samples (AID 1345199); conditions: GBM patient neurospheres viability, ATP luminescence, 48 h; note: nearly all actives have a fitted effect of over 40% in size; note: potency is the fitted concentration of half-maximal effect; for activity, negative = cell killing: % is set by controls: 0 for no effect and ±100 for the full control effect
# Summary of the method: (§1)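 Primary testing used CD133+ neurospheres from four GBM patients, seven concentrations, 48 h exposure and ATP-based viability; confirmation added three slower-growing patient lines.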
# astro = control astrocytes; test: as above; conditions: viability, ATP luminescence, 48 h; series mostly up to 45.9 µM
# Summary of the method: as §1
# [2] = molecular target: Nuclear receptor subfamily 1 group I member 2 (Rattus norvegicus) (UniProt Q9R1A7); test: qHTS assay for small molecule activators of the rat pregnane X receptor (rPXR) signaling pathway (AID 651751; call rule not given here; note: 0% is about no effect); conditions: rPXR reporter cells, luciferase (One-Glo), 24 h
# Sequence of Nuclear receptor subfamily 1 group I member 2 (Rattus norvegicus) (Q9R1A7 whole entry, looked up): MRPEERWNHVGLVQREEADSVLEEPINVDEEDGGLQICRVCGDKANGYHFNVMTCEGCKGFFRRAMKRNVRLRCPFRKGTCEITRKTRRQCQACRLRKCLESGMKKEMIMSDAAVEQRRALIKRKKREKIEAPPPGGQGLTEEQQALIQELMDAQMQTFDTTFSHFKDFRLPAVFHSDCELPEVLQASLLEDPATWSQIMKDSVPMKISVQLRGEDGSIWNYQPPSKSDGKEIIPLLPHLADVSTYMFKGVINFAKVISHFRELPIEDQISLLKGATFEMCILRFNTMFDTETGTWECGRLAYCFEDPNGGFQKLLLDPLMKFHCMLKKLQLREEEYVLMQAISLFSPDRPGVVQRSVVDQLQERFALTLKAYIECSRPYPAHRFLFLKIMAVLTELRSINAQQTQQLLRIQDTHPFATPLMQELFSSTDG
# [3] = qHTS assay for small molecule activators of the human pregnane X receptor (PXR) signaling pathway (AID 720659; call rule not given here; note: 0% is about no effect); conditions: DPX-2 HepG2 CYP3A4-luciferase, 24 h; series mostly up to 92.3 µM
# [4] = at 45.9 µM (top of the series), tumour line B
# [5] = at 45.9 µM (top of the series), tumour line D
# [6] = at 46.1 µM (top of the series), tumour line C
smiles,measurement,setting,value
C=CCC1(C(C)CCC)C(=O)N=C(S)NC1=O (stereo unspecified),"activity, negative = cell killing",[1]; [4],-7.88%
same,"activity, negative = cell killing",[1]; [5],-15.2%
same,"activity, negative = cell killing",[1]; [6],-10.6%
same,Potency,astro,inactive
CCCCNCC(O)c1ccc(O)cc1 (stereo unspecified),"activity, negative = cell killing",[1]; [4],-14.1%
same,"activity, negative = cell killing",[1]; [5],-0.799%
same,"activity, negative = cell killing",[1]; [6],1.33%
same,Potency,astro,inactive
COCC(C)N(C(=O)CCl)c1c(C)csc1C (stereo unspecified),"activity, negative = cell killing",[1]; [4],-13.4%
same,"activity, negative = cell killing",[1]; [5],-11.3%
same,"activity, negative = cell killing",[1]; [6],-13.3%
same,Potency,astro,inactive
same,max response,[2],2.96%
CCC(=O)O[C@]1(c2ccccc2)CCN(C)C[C@H]1C,"activity, negative = cell killing",[1]; [4],-13.3%
same,"activity, negative = cell killing",[1]; [5],-17.1%
same,"activity, negative = cell killing",[1]; [6],-18.2%
same,Potency,astro,inactive
O=C(O)C(Cl)(Cl)Cl,"activity, negative = cell killing",[1]; [4],-5.78%
same,"activity, negative = cell killing",[1]; [5],4.24%
same,"activity, negative = cell killing",[1]; [6],3.74%
same,Potency,astro,inactive
same,max response,[2],6.71% and 3.85%
same,outcome,[3],inactive
C[C@H]1CCC[C@H](O)CCCCCc2cc(O)cc(O)c2C(=O)O1,"activity, negative = cell killing",[1]; [6],1.42%
same,Potency,[1]; tumour line A,12.6 µM (active)
same,Potency,[1]; tumour line D,35.5 µM (active)
same,Potency,astro,inactive
same,max response,[2],-2.32%
C[C@@H](Cc1ccccc1)NCCC(c1ccccc1)c1ccccc1,Potency,astro,inactive
O=C1OC2(c3cc(Br)c(O)cc3Oc3c2cc(Br)c(O)[c]3[Hg])c2ccccc21 (stereo unspecified),"activity, negative = cell killing","[1]; at 20 µM (top of the series), tumour line C",-9.78%
same,Potency,[1]; tumour line A,14.1 µM (active)
same,Potency,astro,inactive
C[C@H]1CC[C@@H]2[C@@H](C)[C@H]3[C@H](C[C@H]4[C@@H]5CC=C6CC(O[C@@H]7O[C@H](CO)[C@H](O)[C@H](O[C@@H]8O[C@H](CO)[C@@H](O)[C@H](O)[C@H]8O)[C@H]7O[C@H]7O[C@@H](C)[C@H](O)[C@@H](O)[C@H]7O)CC[C@]6(C)[C@H]5CC[C@]34C)N2C1 (stereo partly specified),"activity, negative = cell killing",[1]; [6],-1.25%
same,Potency,[1]; tumour line B,22.4 µM (active)
same,Potency,astro,22.4 µM (active)
same,outcome,[3],inactive
